Screening results from PubChem BioAssay.
BoNT-A LC inh2: BoNT/A light chain protease inhibitors, primary screen, biochemical, flow cytometry, MLPCN library; Botulinum neurotoxin type A light chain protease (Clostridium botulinum A str. ATCC 3502); multiplex microsphere protease substrate cleavage; inhibition, % at 10 µM; actives 0.17% (n = 360,000); AID 588499, 2011; further: plate controls were buffer without enzyme for full effect and enzyme alone for no effect
Anthrax LF inh2: Bacillus anthracis LF protease inhibitors, primary screen, biochemical, multiplex microsphere, MLPCN library. AID 588501, 2011. Lethal factor (Bacillus anthracis), P15917. multiplex microsphere protease cleavage assay. actives 0.12% (n = 360,000). inhibition, % at 10 µM; further: plate controls were buffer without enzyme for full effect and enzyme alone for no effect
BH1578 lux ind: inducers of Vibrio cholerae quorum light production without autoinducers, primary screen, BH1578 luxS cqsA deficient, single point. AID 588436, 2011. activation, % at 18.7 µM. actives 0.16% (n = 350,000). V. cholerae BH1578 lux reporter, luminescence, 6 h; in the data active means activation mostly above about 9.7%, no sharp cut-off; inconclusive means no clear call, values can overlap the other calls; inactive means mostly below about 3.7%
BoNT F protease: BoNT/F light chain protease inhibitors, primary screen, biochemical, flow cytometry, MLPCN library. Botulinum neurotoxin type F light chain protease (Clostridium botulinum). Multiplex microsphere protease cleavage assay. inhibition, % at 10 µM. actives 0.22% (n = 360,000); in the data active means inhibition above about 35%, passing the limit was not always enough; inconclusive means no clear call, values can overlap the other calls; further: plate controls were buffer without enzyme for full effect and enzyme alone for no effect
BJeLR viability: MLPCN primary cell-based screen for lethality selective to Ras in HRASV12 cells | AID 1554, 2009 | inhibition, % (no concentration beside the values) | actives 0.17% (n = 300,000) | BJeLR (HRASV12) viability, CellTiter-Glo ATP luminescence, 48 h; in the data active means inhibition above about 50%; inconclusive means no clear call, values can overlap the other calls
Bead autofluor: compound fluorescence in toxin protease inhibitor counterscreen; compound autofluorescence counterscreen, microsphere flow cytometry; hits give high values; fluorescence intensity (no concentration beside the values); actives 3.1% (n = 360,000); in the data active means fluorescence intensity above about 16000; inconclusive means no clear call, values can overlap the other calls
* marks the source's active call; other numbers are inactive results; i = inactive; ? = inconclusive; . = no result given; + = active, no number. A selection: hits, their analogues and other compounds. The true share with any hit is near 3.7%. Unless noted, no stated cut-off is given here; in the data, active means inhibition above about 30%; inconclusive means no clear call, values can overlap the other calls; inactive means below that.

SMILES | BoNT-A LC inh2 | Anthrax LF inh2 | BH1578 lux ind | BoNT F protease | BJeLR viability | Bead autofluor
CCOC(=O)C1=C(N)OC2=C(C(=O)CCC2)C12C(=O)N1c3c(ccc(C)c32)C(C)=CC1(C)C (stereo not drawn) | -0.1 | -0.3 | -1.5 | -13.4 | 1.4 | 3651
COC(=O)CCCC[C@@H]1O[C@H](CCc2ccccc2)Cc2[nH]c(=S)[nH]c(=O)c21 | 0.2 | 1.7 | . | -4.0 | . | 6078
Cc1ccc(C)n1-c1ccc(N2CCOCC2)nc1 | -0.3 | -3.9 | 1.4 | -9.5 | -5.7 | 22547*
COc1ccc(-c2cc(C(=O)NCc3ccccc3)no2)cc1OC | 3.4 | 4.1 | -2.0 | 2.6 | 2.7 | 21267*
O=C(O)CCSc1nc2ccccc2s1 | 2.5 | -3.6 | i | 1.1 | 16.4 | 22416*
CCCN(CCC)C(=O)c1ccccc1C(=O)N(CCC)CCC | -2.1 | -6.8 | -0.3 | -14.7 | -3.9 | 3866
O=C(NC1CCCCC1)N(c1ccccc1)c1nnc(-c2cccc([N+](=O)[O-])c2)s1 | -0.4 | -1.7 | -1.4 | -4.3 | . | 3975
O=[N+]([O-])c1nn(-c2ccccc2)[n+]([O-])c1N1CCN(c2ccccc2)CC1 | -0.5 | 5.1 | -0.3 | -0.1 | -2.4 | 4168
CSc1nc(N)nc(SCC(=O)C23CC4CC(CC(C4)C2)C3)c1C#N | -1.1 | -4.2 | i | -3.3 | -3.6 | 19688*
Cc1cccc(NC(=O)CSc2nnc(-c3ccccc3)n2N)c1 | ? | 0.8 | i | 4.0 | -0.1 | 20752*
CC(=O)N(CCC1(C(C)C)CCOC(C)(C)C1)Cc1ccco1 (stereo not drawn) | ? | 0.0 | i | 0.7 | -9.2 | 19564*
COc1cc(CNc2ncnc3c2ncn3[C@H]2CN(CCN3CCOCC3)C[C@@H](CO)O2)cc(OC)c1OC | 0.3 | -1.6 | -0.2 | -2.6 | . | 2930
CCOc1ccc(-c2cc(C(=O)N3CCN(c4ccccn4)CC3)c3ccccc3n2)cc1 | -0.6 | -0.5 | i | -0.1 | 2.6 | 22531*
c1ccc(NN=C(c2ccccc2)c2cccs2)cc1 | -0.7 | 0.2 | 0.7 | -14.8 | . | 3510
O=[n+]1c2c(n([O-])c3cc(Br)ccc31)CCCC2 | 1.7 | 0.5 | -0.1 | 3.6 | 7.3 | 8805
O=C(c1ccc2c(c1)OCCCO2)c1cccs1 | ? | -1.0 | i | -4.3 | 1.0 | 22559*
CCc1ccc(NC(=S)N(CCC(C)C)C2CCN(C(C)=O)CC2)cc1 | -1.8 | -2.3 | -0.5 | 0.1 | 9.2 | 3507
Fc1ccc2c(c1)C1C=CCC1C(c1cc3c(cc1Br)OCO3)N2 (stereo not drawn) | ? | -8.8 | 1.0 | 6.2 | -8.3 | 19890*
CC1CC(CC(C)C(=O)Nc2nncs2)C(=O)O1 (stereo not drawn) | ? | 1.3 | 1.7 | 2.4 | -5.8 | 22855*
CCCCN1C(=O)C(CC(=O)NC(c2ccccc2)c2ccccc2)CC(C(=O)N2CCCCCC2)=C1C (stereo not drawn) | 0.0 | 0.1 | . | 1.3 | . | 5816
CCCOc1ccc(C(=O)c2nc3c(n2O)CCCCC3)cc1 | 0.7 | 3.9 | i | -5.4 | 1.0 | 23225*
Cc1ccnc(NC(=O)c2ccc(NC(=O)CC3SC(N4CCCC4)=NC3=O)cc2)c1 (stereo not drawn) | 3.3 | -5.8 | -0.7 | ? | -1.0 | 4665
COc1ccc(C(CNC(=O)c2ccc(OCc3c(C)noc3C)cc2)N2CCCC2)cc1 (stereo not drawn) | -5.2 | -1.8 | -7.1 | 6.9 | . | 17256*
COc1ccc(Cc2nc(-c3ccc(-n4cccc4)cc3)no2)cc1 | -0.5 | -6.5 | -0.9 | -10.1 | 7.9 | 6133
COc1ccc(C=NCC2COc3ccccc3O2)cc1OC (stereo not drawn) | 0.1 | 5.0 | i | -4.7 | 2.6 | 10823
SMILES | BoNT-A LC inh2 | Anthrax LF inh2 | BH1578 lux ind | BoNT F protease | BJeLR viability | Bead autofluor
CCN1C(=O)c2ccccc2Sc2ccc(C(=O)N3CCC4(CC3)OCCO4)cc21 | 0.9 | 4.2 | i | 6.2 | 3.5 | 7469
CNC[C@@H]1OCc2ccccc2-c2c(n(C)c3ccccc23)C(=O)N([C@H](C)CO)C[C@H]1C | 0.2 | 3.3 | i | 4.3 | . | 3799
OC1c2c(F)cccc2N=C2CCCCN21 (stereo not drawn) | 0.2 | 1.9 | -0.1 | 2.4 | . | 3851
O=C1c2ccccc2S(=O)(=O)N1CC(O)COc1ccc(Br)cc1 (stereo not drawn) | 1.7 | -0.8 | i | 4.7 | 9.2 | 16210*
Cc1cc(NC(=O)CSc2nnc(Cc3ccccc3)n2C)no1 | 0.1 | 0.4 | 0.7 | -4.6 | -5.4 | 3862
C[C@@H]1CN([C@@H](C)CO)S(=O)(=O)c2ccc(-c3ccccc3)cc2O[C@@H]1CN(C)Cc1ccccc1C(=O)O | -0.2 | -3.0 | -0.3 | 1.9 | . | 3653
Cc1ccc(CCC(=O)Nc2ccc(Cl)cc2Cl)o1 | -0.5 | -4.8 | 0.8 | -2.8 | . | 3523
CC(C)CNC(=S)NNC(=O)c1ccco1 | 0.6 | -0.9 | i | 1.1 | 3.4 | 22008*
Cc1cc(C(N)=O)c2cc(Br)ccc2n1 | -2.2 | 0.1 | -0.2 | -3.1 | 1.8 | 20846*
O=C1CCCN1CN(C(=O)c1ccccc1)c1ccccc1 | -0.2 | 2.9 | -2.4 | -1.3 | -5.5 | 3388
Cc1ccc(NC(=O)CS(=O)CC(=O)NC(C)CCc2ccco2)cc1Cl (stereo not drawn) | 0.9 | -1.5 | -0.6 | -0.1 | -1.5 | 23396*
COc1ccccc1NC(=O)N1CCN(c2cc(-c3ccccc3)nc3ncnn23)CC1 | ? | -1.3 | -2.0 | 0.5 | 4.1 | 22826*
C=CCN(CC(=O)NCc1ccc(OC)cc1)C(=O)c1csnn1 | 2.5 | -3.2 | i | 1.2 | 1.2 | 15736
O=C(c1cccn2c(=O)c3ccc(Cl)cc3nc12)N1CCC2(CC1)OCCO2 | -0.5 | -3.5 | 0.1 | -0.4 | -1.4 | 10756
COc1ccc(C(=O)Nc2ccc(C)cn2)c(OC)c1 | -4.3 | -1.6 | -2.4 | -5.9 | 12.0 | 21063*
Cc1ccc(SC(C)C(=O)Nc2ccncc2)cc1 (stereo not drawn) | 1.8 | 1.4 | -0.2 | 2.3 | 7.6 | 22693*
O=C(NCC1CCCO1)c1cccs1 (stereo not drawn) | ? | -0.1 | -0.2 | -6.8 | 1.9 | 17278*
O=C(c1ccccc1)c1sc(Nc2ccc3c(c2)OCO3)nc1-c1ccccc1 | 9.5 | 7.3 | . | 10.6 | . | 5743
O=C(Cn1c(=O)n(-c2ccccc2)c(=O)c2sccc21)N1CCCC1 | -0.6 | 0.0 | -0.2 | -4.1 | 8.1 | 23839*
